# Results reported in PubChem BioAssay (Tox21).
# Records with an inconclusive call do not appear. A call without a number means that no potency is given here. Activity calls are given as the source filed them. The call rests on the fitted dose curve.
# Assays:
# [1] = target: Acetylcholinesterase (Homo sapiens) (UniProt P22303); assay: Acetylcholinesterase (AChE) small molecule antagonists: colormetric cell-based qHTS assay (AID 1347395); further: nearly all actives have a fitted effect of over 30% in size; further: potency means the concentration at half of the fitted maximal effect
# How it was run: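 Cells (SH-SY5Y, 2,000 per well) are seeded and left overnight at 37 C. Compound is added for 30 min, then DTNB and acetylthiocholine for a further 90 min at 37 C before absorbance-based thiocholine detection.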
# [2] = target: Acetylcholinesterase (Homo sapiens) (UniProt P22303); assay: Acetylcholinesterase (AChE) small molecule antagonists: enzyme-based qHTS assay (AID 1347397); conditions: Potency: AChE enzyme activity inhibition; outcome: AChE enzyme activity inhibition; further: nearly all actives have a fitted effect of over 55% in size; further: potency means the concentration at half of the fitted maximal effect
# How it was run: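 rhAChE 50 mU/mL (dispensed) + cpd or DMSO, 30 min RT; add DTNB/acetylthiocholine cocktail, 10 min RT; colorimetric thiocholine readout. qHTS, 1536-well format.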
# [3] = target: Acetylcholinesterase (Homo sapiens) (UniProt P22303); assay: Acetylcholinesterase (AChE) small molecule antagonists: enzyme-based qHTS assay with human liver microsomes (AID 1347399); conditions: Potency: qHTS inhibition; outcome: qHTS inhibition; further: nearly all actives have a fitted effect of over 60% in size
# How it was run: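 Recombinant human AChE (50 mU/mL in the enzyme mix) and human liver microsomes (0.25 mg/mL final) were preincubated with compound and NADPH (0.25 mg/mL final) for 30 min at 37 C. Acetylthiocholine/DTNB was then added; thiocholine was read colorimetrically after 10 min at room temperature.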
# Sequence of Acetylcholinesterase (Homo sapiens) (P22303 whole entry, looked up): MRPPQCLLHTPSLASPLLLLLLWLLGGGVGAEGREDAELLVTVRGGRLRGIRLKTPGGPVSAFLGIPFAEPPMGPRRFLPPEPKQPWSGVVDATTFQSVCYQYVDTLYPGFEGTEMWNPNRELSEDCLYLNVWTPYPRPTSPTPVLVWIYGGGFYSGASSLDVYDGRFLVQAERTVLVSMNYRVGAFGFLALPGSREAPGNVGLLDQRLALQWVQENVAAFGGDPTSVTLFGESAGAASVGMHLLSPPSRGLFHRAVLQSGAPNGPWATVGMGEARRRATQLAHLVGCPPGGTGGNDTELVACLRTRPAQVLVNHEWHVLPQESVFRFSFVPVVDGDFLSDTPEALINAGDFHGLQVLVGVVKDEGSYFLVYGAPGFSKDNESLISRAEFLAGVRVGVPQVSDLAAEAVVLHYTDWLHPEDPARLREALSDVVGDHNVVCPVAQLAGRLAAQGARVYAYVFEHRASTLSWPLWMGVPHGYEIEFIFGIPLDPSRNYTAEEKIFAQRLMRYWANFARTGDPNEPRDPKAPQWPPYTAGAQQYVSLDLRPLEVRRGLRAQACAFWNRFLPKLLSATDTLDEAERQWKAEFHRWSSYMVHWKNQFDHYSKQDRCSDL
SMILES,Potency [1],Potency [2],Potency [3]
CN(C)CCN1C(=O)c2ccccc2N(C)c2ccccc21,inactive,inactive,inactive
NC/C=C/C(=O)O,inactive,inactive,inactive
O[C@@H](CNC[C@H](O)[C@H]1CCc2cc(F)ccc2O1)[C@@H]1CCc2cc(F)ccc2O1,inactive,inactive,inactive
CN1CCCC(CC2c3ccccc3Sc3ccccc32)C1 (centres undefined),inactive,inactive,inactive
CCCCOc1ccc(C(=O)CCN2CCCCC2)cc1,12.3 µM (active),27.5 µM (active),inactive
O=C1CCC(=O)N1Cl,inactive,inactive,inactive
Cc1nc(N)nc(N)c1-c1ccc(Cl)c(Cl)c1,inactive,inactive,inactive
CC(C)NCC(O)c1ccc2ccccc2c1 (centres undefined),inactive,inactive,inactive
CC[N+](C)(CC)CCOC(=O)C1c2ccccc2Oc2ccccc21,inactive,inactive,inactive
Cc1nc(C)c(C)nc1C,inactive,inactive,inactive
CSc1ccc(Oc2ccc(S(N)(=O)=O)cc2CN(C)C)cc1C,inactive,inactive,inactive
OCc1ccccn1,inactive,inactive,inactive
NC(=O)c1ncn([C@@H]2O[C@H](CO)[C@@H](O)[C@H]2O)c1O,inactive,inactive,inactive
CCO[Si](C)(OCC)OCC,inactive,inactive,inactive
Cc1ccc([N+](=O)[O-])cc1Cl,inactive,inactive,inactive
Cc1ccc(C(=O)C(=O)O)cc1C,inactive,inactive,inactive
CN(Cc1cc(Br)cc(Br)c1N)C1CCCCC1,inactive,inactive,inactive
CN(C)CCN(Cc1ccccc1)c1ccccn1,inactive,inactive,inactive
